# Measurements from PubChem BioAssay AID540276 (National Center for Advancing Translational Sciences (NCATS), 2011).
# About 5,400 (1.8%) of roughly 300,000 compounds were called active. Another 28% or so got no clear call; they are omitted. The entries come from a sample that favours actives as a whole. A number with no mark means an inactive call. Calls come from the whole dose curve; tested in HEK293 cells.
# Assay: qHTS for inhibitors of binding or entry into cells for Marburg Virus
# Details: Marburg virus pseudotyped entry inhibition, cell reporter; series mostly up to 37.8 µM; activity change, negative = inhibition: at the top concentration
# % is set by controls: 0 for no effect and ±100 for the full control effect; potency is the fitted concentration of half-maximal effect.
Compound,"activity change, negative = inhibition",Potency
Cc1cc(NC(=O)CSc2nnnn2-c2ccc(F)cc2)no1,2.91% [at 46.1 µM],
CN(Cc1ccccc1)Cc1ccccc1F,-10.3%,
COc1ccc(Cc2nnc(SCC(=O)Nc3ccc(C)c(C)c3)o2)cc1OC,0.182% [at 46.1 µM],
O=C(Nc1cccc(S(=O)(=O)NC2=NCCC2)c1)c1ccc(F)cc1F,-0.493% [at 46.1 µM],
Cc1ccc(C)c(NC(=O)c2cc(-c3cc(C)cc(C)c3O)n[nH]2)c1,-20.2% [at 46.1 µM],
Cc1ccc2occ(/C=N/NC(=O)c3ccccc3C)c(=O)c2c1,24.7%,
CCCCCCC(O)(CCN1CCCCC1)c1ccccc1 (configuration not stated),,12.6 µM (active)
NC(N)=N/N=C/c1ccc(OCc2ccc(Cl)cc2Cl)cc1,,10.3 µM (active)
CCOC(=O)c1cn(Cc2cccc(C)c2)nn1,,3.98 µM (active)
COc1ccc(CNC(=O)c2cc3c(=O)[nH]c4ccc(C)cc4c3s2)c(OC)c1,-18.7% [at 46.1 µM],
NNC(=O)c1ccc(Cl)cc1Cl,5.31%,
CC1CCN(C(=O)CCc2nnc3ccc(NCc4ccco4)nn23)CC1,,3.16 µM (active)
CC1CCN(C(=O)c2ccc3c(=O)n4c(nc3c2)CCCCC4)CC1,3.95% [at 46.1 µM],
Cc1nc(/N=C(\N)NC(=O)NC2CCCCC2)nc2ccccc12,,7.94 µM (active)
COc1ccc(C)cc1NC(=S)N1CCOCC1,-15.3% [at 46.1 µM],
O=C(COc1cccnc1[N+](=O)[O-])Nc1ccc(Cl)cc1F,17.4% [at 46.1 µM],
CCOc1ccc(CN2CCN(Cc3ccc4cc(F)ccc4n3)CC2CCO)cc1 (configuration not stated),,10 µM (active)
COc1cc(-c2cc(C(=O)OCC(=O)Nc3ccc4c(c3)OCO4)c3ccccc3n2)cc(OC)c1OC,-0.942%,
COc1cccc2cc(C(=O)NCc3ccc(C)cc3)c(=N)oc12,-22.8% [at 46.1 µM],
OC1CCCN(c2ncnc3c2nnn3Cc2c(F)cccc2Cl)C1 (configuration not stated),,10 µM (active)
CC(C(=O)c1ccc(-c2ccccc2)cc1)[n+]1cccc(Br)c1 (configuration not stated),-1.4% [at 46.1 µM],
Cn1c(N)cc(=O)n(C)c1=S,-7.14%,
Cc1ccccc1N1CC(C(=O)Nc2nnc(SCCC3OCCO3)s2)CC1=O (configuration not stated),-24.4%,
CCOc1ccc(/C=N/NC(N)=S)cc1,-4.53%,
Cn1c(=O)c2c(nc(NCCc3ccccc3)n2Cc2ccccc2Br)n(C)c1=O,4.15% [at 46.1 µM],
COc1ccc(NC(=O)NC(C)c2c(-n3cccc3)sc(C)c2C)cc1OC (configuration not stated),-7.63% [at 46.1 µM],

Compound,"activity change, negative = inhibition",Potency
CC/C(=C\c1ccc(Cl)cc1)c1ccncc1,-7.96%,
COCCNC(=O)COc1ccc(N(C)S(=O)(=O)c2ccc3ccccc3c2)cc1,9.59% [at 46.1 µM],
Cn1c(Cl)cnc1[C@H]1CC(=O)c2cc(Cl)ccc2O1,,10 µM (active)
c1ccc(-c2nnc(N3CCOCC3)c3ccccc23)cc1,-2.47% [at 46.1 µM],
O=C(CCNS(=O)(=O)c1ccccc1)NCCCc1ccccc1,1.26%,
CCCN(CC1CC1)C(=O)COC(=O)c1ccc(C)cc1O,,inactive
CCOC(=O)CSC1=c2ccccc2=NC1c1cccs1 (configuration not stated),4.05%,
Cc1ccc(S(=O)(=O)NC2CCCCCC2)cc1,7.12%,
COc1ccc(-n2ncc3c2CC(C)(C)CC3NC(=O)CCc2c(C)nn(C)c2C)cc1 (configuration not stated),-0.487% [at 46.1 µM],
Cn1c(COc2ccccc2C(C)(C)C)nc2ccccc21,9.63% [at 46.1 µM],
O=C(O)c1ccc(N/N=C/c2cn(-c3ccccc3)nc2-c2cccs2)cc1,,4.47 µM (active)
COCCC(=O)N1CCC(Oc2ccc(C(=O)NCc3ccon3)cc2)CC1,24.6%,
O=C(Nc1cccc2c1CCCC2)c1ccc(F)cc1,16.4%,
CCc1noc(C)c1C(=O)N1CCCC(N2CCN(c3ccc(F)cc3)CC2)C1 (configuration not stated),1.5%,
CCOC(=O)N1CCN(C(=O)C2CCCN(c3ncnc4c3sc3cccc(F)c34)C2)CC1 (configuration not stated),-6.64% [at 46.1 µM],
CC12CCC(=O)N1C(C(=O)NCCN1C(=O)S/C(=C\c3ccccc3F)C1=O)CS2 (configuration not stated),-7.17% [at 46.1 µM],
CCOC(=O)CN(C)Cc1c[nH]c2ccccc12,-2.54%,
COCCCNC(=O)[C@@H](C#N)c1nc2ccccc2nc1N1CCN(Cc2ccccc2)CC1,3.25%,
O=C(Cn1c(-c2ccccn2)nc2ccccc21)NCCN1CCOCC1,-0.271%,
CC(C)=CCCC(C)=CCN1C(=O)[C@]2(OCCC=C[C@H]2C)c2ccccc21,2.91% [at 14.2 µM],
Cc1cc(C)nc(N/N=C/c2ccncc2)n1,-5.04%,
CCOc1ccc(S(=O)(=O)N2CCN(C(=O)c3oc4ccccc4c3C)CC2)cc1,-34.1%,
O=C(c1cnn(-c2ccc(Cl)cc2)c1)c1ccccc1O,,3.55 µM (active)
COc1ccc([C@H]2C(C#N)=C(N)Oc3n[nH]c(C)c32)cc1CSc1ccccn1,-7.9%,
O=C(COC(=O)c1cccc(Cl)c1)NC(=O)NCc1ccccc1,4.11%,
O=C1N=CC(F)C(=O)N1 (configuration not stated),-4.74%,
